Assay [1] deals with FYN. The conditions noted are these: concentration: 1 μM, replicates: in singlicate; n = 1.
Assay [2] deals with GAK. Conditions: concentration: 1 μM, replicates: in singlicate; n = 1.
Assay [3] concerns T1, GCN2(Kin.Dom.2,S808G).
T1 construct: gene EIF2AK4
The conditions noted are these: concentration: 1 μM, replicates: in singlicate; n = 1.

In assay [4] the test system is GRK1. Conditions: concentration: 1 μM, replicates: in singlicate; n = 1.
Assay [5] relates to T2, GRK2.
T2 construct: gene ADRBK1
The conditions noted are these: concentration: 1 μM, replicates: in singlicate; n = 1.

Assay [6] concerns T3, GRK3.
T3 construct: gene ADRBK2
Conditions: concentration: 1 μM, replicates: in singlicate; n = 1.

Assay [7] relates to GRK4. The conditions noted are these: concentration: 1 μM, replicates: in singlicate; n = 1.
In assay [8] the test system is GRK7. The conditions noted are these: concentration: 1 μM, replicates: in singlicate; n = 1.
The test system of assay [9] is GSK3A. The conditions noted are these: concentration: 1 μM, replicates: in singlicate; n = 1.
The subject of assay [10] is GSK3B. Conditions: n = 1.
Assay [11] relates to T4, HASPIN.
T4 construct: gene GSG2
Conditions: concentration: 1 μM, replicates: in singlicate; n = 1.

Assay [12] has as its system HCK. The conditions noted are these: concentration: 1 μM, replicates: in singlicate; n = 1.
Assay [13] concerns HIPK1. The conditions noted are these: concentration: 1 μM, replicates: in singlicate; n = 1.
In assay [14] the test system is HIPK2. Conditions: concentration: 1 μM, replicates: in singlicate; n = 1.
In assay [15] the test system is HIPK3. Conditions: concentration: 1 μM, replicates: in singlicate; n = 1.
Assay [16] deals with HIPK4. Conditions: concentration: 1 μM, replicates: in singlicate; n = 1.
The subject of assay [17] is HPK1. Conditions: concentration: 1 μM, replicates: in singlicate; n = 1.
Assay [18] concerns HUNK. The conditions noted are these: concentration: 1 μM, replicates: in singlicate; n = 1.
Assay [19] has as its system ICK. The conditions noted are these: concentration: 1 μM, replicates: in singlicate; n = 1.
For assay [20], the system named is IGF1R. The conditions noted are these: concentration: 1 μM, replicates: in singlicate; n = 1.
Setting [21] is: concentration: 1 μM, replicates: in singlicate.

Where two headings read alike, the source gives them in different places.
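Further: KINOMEscan kinase panel screen.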

For the compound `Cc1cccc(Nc2nc(NCCN)ncc2C(N)=O)c1` [GSK1292139], the “%Inh” value in assay [1] came out at 48%; in [2], 65%; in assay [3], 41%; in assay [4], 0%; in [5], 0%; in assay [6], 0%. For the same compound, the “%Inh” value in [7] is on record as 15%; in assay [8], 0%; in assay [9], 6%; in assay [10] (setting [21]), 11%; in assay [11] it was 56%; in [12] it was 25%. In addition, the “%Inh” value in [13] stood at 0%; in assay [14] it was 0%; in assay [15] it was 7%; in [16], 0%; in [17], 85%; in assay [18] it was 0%. Also, the “%Inh” value in assay [19] is on record as 13%; in assay [20], 0%.
In the case of `COC(=O)Nc1nc2cc(Oc3ccc(NC(=O)Nc4cccc(SC)c4)cc3)ccc2[nH]1.Cl` [GW697999], the “%Inh” value is 19% in [1]; 21% in [2]; 9% in assay [3]; 0% in [4]; 0% in [5]; 57% in assay [6]. Besides, the “%Inh” value came out at 0% in assay [7]; 0% in assay [8]; 0% in [9]; 0% in assay [10] (setting [21]); 0% in assay [11]; 12% in assay [12]. Besides, the “%Inh” value is listed as 5% in assay [13]; 0% in [14]; 1% in assay [15]; 36% in assay [16]; 30% in assay [17]; 28% in assay [18]. Further, the “%Inh” value in assay [19] is 0%; in [20], 5%.
Regarding `Cn1cc(-c2cnc(N)c3c(-c4ccc5c(c4)CCN5C(=O)Cc4ccccc4)csc23)cn1` [GSK2593074], the “%Inh” value in [1] is listed as 25%; in [2] it was 11%; in [3], 91.2%; in [4] it was 0%; in assay [5], 0%; in [6], 0%. Moreover, the “%Inh” value in assay [7] stood at 7%; in assay [8] it was 6%; in [9] it was 5%; in assay [10] (setting [21]), 0%; in assay [11] it was 0%; in assay [12], 86%. Moreover, the “%Inh” value in [13] was found to be 21%; in assay [14], 0%; in assay [15] it was 7%; in [16] it was 0%; in assay [17], 94%; in assay [18] it was 0%. Also, the “%Inh” value in assay [19] is recorded as 100%; in assay [20], 0%.
Take `COc1cc(Nc2nccc(N3CCC(NC(=O)Nc4ccc5c(c4)OCO5)C3)n2)cc(OC)c1OC` (centres unmarked) [GSK1379766]: the “%Inh” value came to 36% in assay [1]; 21% in assay [2]; 0% in assay [3]; 0% in assay [4]; 0% in [5]; 8% in [6]. In addition, the “%Inh” value is reported as 0% in assay [7]; 0% in [8]; 0% in assay [9]; 2% in assay [10] (setting [21]); 0% in assay [11]; 0% in assay [12]. Also, the “%Inh” value in [13] came out at 0%; in assay [14], 0%; in assay [15], 16%; in [16] it was 0%; in assay [17], 78%; in [18], 0%. The “%Inh” value in assay [19] was 26%; in assay [20], 0%.
In the case of `Cc1cc(-c2ccnc(Nc3cccc(C#N)c3)n2)cc(C)c1O` [GSK1440913], the “%Inh” value in assay [1] is 0%; in assay [2] it was 79%; in assay [3], 0%; in [4], 6%; in assay [5] it was 0%; in assay [6] it was 0%. Also, the “%Inh” value in assay [7] was found to be 90.7%; in assay [8], 0%; in assay [9], 93.8%; in [10] (setting [21]), 26%; in assay [11], 60%; in assay [12], 0%. Besides, the “%Inh” value stood at 98.3% in [13]; 98.9% in assay [14]; 98.2% in assay [15]; 88% in assay [16]; 65% in assay [17]; 43% in assay [18]. Besides, the “%Inh” value turned out to be 79% in assay [19] and 0% in assay [20].
`CN(c1ccc(F)c(NC(=O)c2cccc(OC(C)(C)C#N)c2Cl)c1)c1ccc2nc(NC(=O)C3CC3)sc2n1`: the “%Inh” value is on record as 79% in assay [1]; 0% in [2]; 0% in assay [3]; 0% in assay [4]; 0% in assay [5]; 6% in assay [6]. Further, the “%Inh” value was 4% in assay [7]; 21% in assay [8]; 4% in [9]; 0% in [10] (setting [21]); 27% in assay [11]; 90% in assay [12]. Also, the “%Inh” value in [13] came out at 0%; in assay [14] it was 0%; in assay [15], 0%; in assay [16], 0%; in assay [17], 0%; in [18], 1%. Further, the “%Inh” value in assay [19] and in [20] was 0% in each case.
Consider `Cc1ccc(O)cc1Nc1ccnc2cc(-c3ccc(CN4CCCCC4)o3)ccc12` [GW557777], for which the “%Inh” value in assay [1] is on record as 99.7%; in [2] it was 99.6%; in [3], 0%; in assay [4], 0%; in assay [5], 0%; in assay [6] it was 0%. Also, the “%Inh” value was determined as 13% in assay [7]; 0% in [8]; 0% in assay [9]; 0% in assay [10] (setting [21]); 0% in assay [11]; 99.4% in assay [12]. Further, the “%Inh” value in assay [13] is 0%; in [14] it was 0%; in [15], 0%; in [16] it was 0%; in assay [17], 37%; in [18] it was 32%. In addition, the “%Inh” value in [19] and in assay [20] was 0% in each case.
As to `Cl.O=C(Nc1ccc(Oc2ccc3[nH]c(NC(=O)c4ccco4)nc3c2)cc1)Nc1cc(C(F)(F)F)ccc1F` [GW683134], the “%Inh” value in assay [1] came to 42%; in [2] it was 0%; in [3], 10%; in assay [4], 0%; in [5] it was 0%; in assay [6] it was 11%. In addition, the “%Inh” value is reported as 100% in [7]; 0% in [8]; 0% in assay [9]; 9% in assay [10] (setting [21]); 0% in assay [11]; 58% in [12]. In addition, the “%Inh” value turned out to be 0% in [13]; 0% in [14]; 11% in assay [15]; 88% in [16]; 40% in assay [17]; 0% in assay [18]. Moreover, the “%Inh” value in assay [19] was determined as 0%; in assay [20], 17%.
For the compound `Cc1ccc(NC(=O)c2ccnc(N3CCCCC3)c2)cc1-c1ccc(C(=O)NCC2CC2)cc1` [GW775610], the “%Inh” value in assay [1] worked out at 2%; in assay [2], 0%; in assay [3], 14%; in assay [4], 8%; in assay [5], 16%; in assay [6], 14%. The “%Inh” value is reported as 19% in assay [7]; 0% in [8]; 0% in [9]; 0% in assay [10] (setting [21]); 0% in assay [11]; 0% in assay [12]. Further, the “%Inh” value in assay [13] is given as 11%; in assay [14], 9%; in assay [15] it was 0%; in assay [16], 0%; in assay [17] it was 24%; in assay [18], 0%. Besides, the “%Inh” value was 25% in assay [19] and 0% in assay [20].
Take `COc1ccc(C2=C(Nc3cccc(O)c3)C(=O)NC2=O)cc1` [SB-390766]: the “%Inh” value in assay [1] worked out at 34%; in assay [2], 0%; in [3] it was 61%; in [4], 0%; in [5] it was 0%; in assay [6], 33%. Also, the “%Inh” value in assay [7] came out at 0%; in assay [8], 0%; in assay [9], 41%; in assay [10] (1 µM) it was 35%; in assay [11], 0%; in assay [12] it was 41%. Also, the “%Inh” value in assay [13] is 0%; in [14], 2%; in assay [15], 63%; in assay [16], 93.5%; in assay [17], 36%; in [18], 0%. For the same compound, the results for the “%Inh” value in [19] and in assay [20] were 10% and 0%, respectively.

These data come from article PMC5540273 (PLoS ONE, 2017).
